According to PubChem BioAssay (EPA / NIEHS):
Records with an inconclusive call do not appear. Some compounds were tested as several samples or in several runs, with calls that do not always agree. Calls of active or inactive are those of the source. The calls were made as follows, unless noted: active = hit-call score of the fitted dose curve at least 0.9, where 1 is the maximum; inconclusive = response in the unintended direction; inactive = score below 0.9.

Assays:
[1] = ATG_ERE_CIS: Attagene CIS-FACTORIAL HepG2 Assay for Estrogen Response Element (ERE) (AID 2282940; active = hit-call score of the fitted dose curve at least 0.9, where 1 is the maximum; inactive = score below 0.9); conditions: HepG2 ERE cis-reporter, Attagene RNA transcript; actives raise or lower the signal
Procedure, shortened: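 HepG2 cells transiently transfected with cis-promoter-driven multiplexed reporter transcription units report endogenous TF activity. After 24 h compound exposure, reporter mRNA is quantified by RT-PCR with capillary electrophoresis fluorescence; bidirectional fitting versus DMSO baseline.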

[2] = target: Bile acid receptor (Homo sapiens) (UniProt Q96RI1); assay: ATG_FXR_TRANS: Attagene TRANS-FACTORIAL HepG2 Assay for Farnesoid X Receptor (FXR) (AID 2282979); conditions: HepG2 Attagene TRANS FXR-GAL4 reporter transcription;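 also: hits raise reporter mRNA above DMSO so AC50 marks FXR activation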
Chain of Bile acid receptor (Homo sapiens) (Q96RI1 whole entry, looked up, the tested form may be a part): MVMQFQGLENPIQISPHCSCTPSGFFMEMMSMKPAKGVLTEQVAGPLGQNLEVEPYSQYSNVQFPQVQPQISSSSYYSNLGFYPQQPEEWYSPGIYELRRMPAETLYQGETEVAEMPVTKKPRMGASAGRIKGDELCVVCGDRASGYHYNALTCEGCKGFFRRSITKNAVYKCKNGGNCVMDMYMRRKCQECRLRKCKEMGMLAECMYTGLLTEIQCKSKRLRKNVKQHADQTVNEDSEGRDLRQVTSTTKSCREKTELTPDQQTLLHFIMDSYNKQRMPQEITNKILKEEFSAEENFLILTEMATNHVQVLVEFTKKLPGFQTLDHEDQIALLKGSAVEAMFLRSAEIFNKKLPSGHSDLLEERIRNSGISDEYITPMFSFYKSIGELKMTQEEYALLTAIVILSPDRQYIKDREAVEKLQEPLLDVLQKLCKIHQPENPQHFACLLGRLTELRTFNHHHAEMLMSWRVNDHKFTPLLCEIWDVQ
Procedure, shortened: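 Transient transfection of HepG2 with multiplexed GAL4-UAS reporter units; exogenous FXR-GAL4 chimera. Dose 24 h → TriZol RNA → oligo(dT) RT → PCR, 6-FAM primer extension, HpaI cut → CE. Gain vs DMSO.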

[3] = target: Aryl hydrocarbon receptor (Homo sapiens) (UniProt P35869); assay: ATG_Ahr_CIS: Attagene CIS-FACTORIAL HepG2 Assay for human Aryl Hydrocarbon Receptor (Ahr) (AID 2282930; active = hit-call score of the fitted dose curve at least 0.9, where 1 is the maximum; inactive = score below 0.9); conditions: HepG2 AhR cis-factorial reporter transcription; actives raise or lower the signal
Chain of Aryl hydrocarbon receptor (Homo sapiens) (P35869 whole entry, looked up): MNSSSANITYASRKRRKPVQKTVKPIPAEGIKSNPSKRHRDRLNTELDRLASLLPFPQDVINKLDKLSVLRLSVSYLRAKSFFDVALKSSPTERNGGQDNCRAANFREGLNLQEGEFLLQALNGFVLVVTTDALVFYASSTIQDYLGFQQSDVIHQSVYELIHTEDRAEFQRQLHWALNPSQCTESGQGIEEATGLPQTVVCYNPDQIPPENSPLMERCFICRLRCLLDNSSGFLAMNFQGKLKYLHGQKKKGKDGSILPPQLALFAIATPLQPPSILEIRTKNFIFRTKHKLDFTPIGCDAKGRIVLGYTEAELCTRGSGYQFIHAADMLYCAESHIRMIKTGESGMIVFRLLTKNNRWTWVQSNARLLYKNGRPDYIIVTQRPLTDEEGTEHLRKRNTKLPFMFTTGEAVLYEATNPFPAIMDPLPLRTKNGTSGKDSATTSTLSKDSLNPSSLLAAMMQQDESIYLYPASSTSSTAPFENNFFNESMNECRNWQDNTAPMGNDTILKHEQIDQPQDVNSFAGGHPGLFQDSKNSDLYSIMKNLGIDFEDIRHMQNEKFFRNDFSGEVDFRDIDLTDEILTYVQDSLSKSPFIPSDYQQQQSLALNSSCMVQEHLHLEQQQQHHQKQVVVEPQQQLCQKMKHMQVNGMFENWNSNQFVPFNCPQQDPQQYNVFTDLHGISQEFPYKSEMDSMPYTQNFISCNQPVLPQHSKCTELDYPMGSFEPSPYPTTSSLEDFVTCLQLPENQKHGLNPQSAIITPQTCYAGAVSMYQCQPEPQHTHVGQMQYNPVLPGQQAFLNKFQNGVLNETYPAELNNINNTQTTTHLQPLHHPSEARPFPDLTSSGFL
Procedure, shortened: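 Transient MRTU transfection of HepG2 → 24 h compound exposure → total RNA, oligo(dT) RT → PCR, 6-FAM extension, HpaI cut → CE fluorescence. DMSO = baseline; bidirectional curve fit.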

[4] = CCTE_Harrill_HTTr_CellCount_MCF7: CCTE's Cell Proliferation Assessment for the High-Throughput Transcriptomics (HTTr) Platform, Harrill Lab (AID 2284012);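 also: count of Hoechst-stained nuclei per well by high-content imaging in MCF-7 cells; cells exposed to compound for six hours; intended direction is loss of nuclei count meaning fewer cells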
Procedure, shortened: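 Readout: Hoechst nuclear count by high-content imaging. MCF-7, 8-point dilution series, 6 h exposure. Bidirectional fit vs DMSO baseline.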

[5] = target: Estrogen receptor beta (Homo sapiens) (UniProt Q92731); assay: OT_ER_ERbERb_0480: Odyssey Thera (OT) 8-hour HEK293T Protein-Complementation Assay for Estrogen Receptor-beta/-beta Homodimer (AID 2283357);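 also: active means signal gain over DMSO baseline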
Chain of Estrogen receptor beta (Homo sapiens) (Q92731 whole entry, looked up, the tested form may be a part): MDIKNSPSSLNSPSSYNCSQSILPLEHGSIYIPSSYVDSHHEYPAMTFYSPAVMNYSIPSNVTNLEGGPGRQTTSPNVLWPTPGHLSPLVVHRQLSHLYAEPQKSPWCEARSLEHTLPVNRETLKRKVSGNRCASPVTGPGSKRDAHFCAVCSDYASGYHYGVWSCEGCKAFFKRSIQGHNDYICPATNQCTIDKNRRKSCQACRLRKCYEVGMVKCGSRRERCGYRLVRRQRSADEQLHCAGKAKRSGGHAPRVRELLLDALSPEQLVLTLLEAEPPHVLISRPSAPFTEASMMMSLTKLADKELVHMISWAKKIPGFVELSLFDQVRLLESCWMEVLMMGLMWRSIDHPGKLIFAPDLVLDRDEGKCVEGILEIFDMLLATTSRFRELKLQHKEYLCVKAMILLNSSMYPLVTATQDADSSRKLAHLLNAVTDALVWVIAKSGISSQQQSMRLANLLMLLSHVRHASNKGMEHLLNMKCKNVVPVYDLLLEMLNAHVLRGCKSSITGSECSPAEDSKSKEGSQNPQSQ
Procedure, shortened: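 ER-beta LBD homodimer PCA stably expressed in HEK293T; 8 h compound exposure, then formaldehyde fixation and Draq5 staining. Gain in nuclear/cytoplasmic fluorescence intensity versus DMSO vehicle, read on laser scanning cytometer.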

[6] = target: Estrogen receptor beta (Homo sapiens) (UniProt Q92731); assay: OT_ER_ERbERb_1440: Odyssey Thera (OT) 24-hour HEK293T Protein-Complementation Assay for Estrogen Receptor-beta/-beta Homodimer (AID 2283380);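 also: scored as signal increase over DMSO baseline for both agonists and antagonists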
Procedure, shortened: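 Fluorescence increase, nuclear for agonists or whole-cell for antagonists, relative to DMSO vehicle, quantified by laser scanning cytometer after fixation and Draq5 staining. Readout from 24 h treatment of HEK293T cells carrying complementation-paired ER beta LBD (aa 310-547).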

[7] = target: Peroxisome proliferator-activated receptor gamma (Homo sapiens) (UniProt P37231); assay: OT_PPARg_PPARgSRC1_0480: Odyssey Thera (OT) 8-hour Protein-Complementation Assay for Peroxisome Proliferator-activated Receptor Gamma / SRC-1 Co-activator (AID 2283387);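 also: nuclear to cytoplasmic split Venus YFP fluorescence ratio reporting PPARg SRC-1 interaction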
Chain of Peroxisome proliferator-activated receptor gamma (Homo sapiens) (P37231 whole entry, looked up, the tested form may be a part): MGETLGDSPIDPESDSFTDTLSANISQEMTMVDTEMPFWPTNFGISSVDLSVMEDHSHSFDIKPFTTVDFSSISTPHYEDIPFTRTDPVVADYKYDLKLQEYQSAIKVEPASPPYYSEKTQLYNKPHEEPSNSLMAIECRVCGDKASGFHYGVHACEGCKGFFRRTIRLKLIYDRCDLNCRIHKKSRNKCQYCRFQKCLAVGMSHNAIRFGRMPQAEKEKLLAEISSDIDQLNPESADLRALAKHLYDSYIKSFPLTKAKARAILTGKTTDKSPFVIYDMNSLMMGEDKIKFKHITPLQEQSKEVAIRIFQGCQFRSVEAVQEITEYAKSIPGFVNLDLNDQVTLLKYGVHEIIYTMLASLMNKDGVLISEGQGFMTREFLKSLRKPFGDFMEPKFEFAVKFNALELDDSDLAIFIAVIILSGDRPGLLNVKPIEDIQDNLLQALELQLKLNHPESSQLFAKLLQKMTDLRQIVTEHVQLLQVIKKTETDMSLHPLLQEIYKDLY
Procedure, shortened: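 Protein-fragment complementation of split Venus YFP reports PPARg/SRC-1 interaction in HEK293T (transfected 48 h before treatment), exposed 8 h. Readout: N/C fluorescence ratio at 488 nm from imaging, Draq5 for segmentation, positive fit relative to DMSO.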

[8] = target: Peroxisome proliferator-activated receptor gamma (Homo sapiens) (UniProt P37231); assay: OT_PPARg_PPARgSRC1_1440: Odyssey Thera (OT) 24-hour Protein-Complementation Assay for Peroxisome Proliferator-activated Receptor Gamma/ SRC-1 Co-activator (AID 2283388);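 also: nuclear to cytoplasmic ratio of reconstituted Venus YFP fluorescence in fixed imaged cells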
Procedure, shortened: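 Protein-fragment complementation between PPARg and coactivator SRC-1 was measured by fluorescence imaging in transiently transfected HEK293T cells after 24 h treatment. Signal was quantified as N/C ratio in the 488 nm channel, with DMSO as negative control.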

[9] = ACEA_AR_antagonist_AUC_viability: ACEA Biosciences xCELLigence Real-Time Cell Analysis on Androgen Receptor Antagonism for Viability (AID 2283776);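 also: 22Rv1 human prostate cancer cells growing on impedance electrode plates; area under impedance growth curve at 80 h after dosing as viability; hits lower the growth signal relative to DMSO meaning cytotoxicity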
Procedure, shortened: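 Impedance read-out (RT-CES): area under growth curve at 80 h post-dose, loss of signal scored vs DMSO baseline. 22Rv1 cells; 8-pt 1:4 series, top 100 uM final, ≤0.5% DMSO; biological duplicate.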

[10] = target: Steroid hormone receptor ERR1 (Homo sapiens) (UniProt P11474); assay: ATG_ERRa_TRANS: Attagene TRANS-FACTORIAL HepG2 Assay for human Estrogen-Related Receptor alpha (ERRa) (AID 2282971); conditions: HepG2 Attagene TRANS reporter, ERRa transactivation
Chain of Steroid hormone receptor ERR1 (Homo sapiens) (P11474 whole entry, looked up, the tested form may be a part): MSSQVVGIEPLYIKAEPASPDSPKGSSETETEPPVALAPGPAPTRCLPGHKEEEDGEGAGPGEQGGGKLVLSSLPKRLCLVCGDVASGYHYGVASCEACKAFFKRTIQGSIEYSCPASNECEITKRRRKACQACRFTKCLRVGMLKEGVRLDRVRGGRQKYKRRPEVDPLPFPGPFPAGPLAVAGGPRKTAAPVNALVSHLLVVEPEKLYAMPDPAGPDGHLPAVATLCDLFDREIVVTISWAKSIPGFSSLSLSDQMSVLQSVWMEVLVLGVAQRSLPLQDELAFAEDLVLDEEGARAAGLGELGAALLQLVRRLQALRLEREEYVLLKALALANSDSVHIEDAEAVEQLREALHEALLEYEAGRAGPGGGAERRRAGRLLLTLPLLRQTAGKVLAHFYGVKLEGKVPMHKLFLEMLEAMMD
Procedure, shortened: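 Reporter transcript induction was quantified by RT-PCR and capillary electrophoresis of FAM-labelled, HpaI-cut products after 24 h treatment of HepG2 cells carrying transiently transfected GAL4-UAS reporter units and an exogenous ERRa-Gal4 fusion; activity scored as increase over DMSO.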

[11] = target: Retinoic acid receptor RXR-alpha (Homo sapiens) (UniProt P19793); assay: OT_NURR1_NURR1RXRa_0480: Odyssey Thera (OT) 8-hour HEK293T Protein Complementation Assay for Nurr1/retinoid X receptor (RXR) (AID 2283385)
Chain of Retinoic acid receptor RXR-alpha (Homo sapiens) (P19793 whole entry, looked up, the tested form may be a part): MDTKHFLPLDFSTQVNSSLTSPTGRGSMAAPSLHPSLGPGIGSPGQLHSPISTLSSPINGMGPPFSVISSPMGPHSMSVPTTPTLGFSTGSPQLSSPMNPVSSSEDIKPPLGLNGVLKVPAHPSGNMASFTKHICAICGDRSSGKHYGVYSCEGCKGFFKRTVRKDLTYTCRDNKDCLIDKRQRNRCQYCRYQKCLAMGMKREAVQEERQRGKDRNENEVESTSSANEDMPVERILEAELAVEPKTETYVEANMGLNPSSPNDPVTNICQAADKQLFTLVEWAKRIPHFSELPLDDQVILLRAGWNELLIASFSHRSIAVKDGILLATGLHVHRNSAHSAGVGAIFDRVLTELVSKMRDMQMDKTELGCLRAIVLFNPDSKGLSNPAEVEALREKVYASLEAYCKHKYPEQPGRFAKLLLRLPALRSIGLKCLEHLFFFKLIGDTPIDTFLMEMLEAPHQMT
Procedure, shortened: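 Read-out: fluorescence from protein-fragment complementation between Nurr1 and RXRα in human HEK293T cells, 8 h after dosing. DMSO served as negative control; increased signal counted as activity.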

[12] = target: Retinoic acid receptor RXR-alpha (Homo sapiens) (UniProt P19793); assay: OT_NURR1_NURR1RXRa_1440: Odyssey Thera (OT) 24-hour HEK293T Protein Complementation Assay for Nurr1/retinoid X receptor (RXR) (AID 2283386)
Procedure, shortened: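 Fluorescence PCA read-out; HEK293T; 24 h post-dose; bait/prey fused to reporter fragments; gain-of-signal fit vs DMSO negative control.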

[13] = ACEA_AR_agonist_AUC_viability: ACEA Biosciences xCELLigence Real-Time Cell Analysis on Androgen Receptor Agonism for Viability (AID 2283775)
Procedure, shortened: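 Viability endpoint from xCELLigence impedance in 22Rv1 prostate cells at 80 h. Eight-point series, 100 uM maximum final.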

[14] = read-out: Pselectin, SELP (gene 6403); assay: BSK_4H_Pselectin: BioMAP Diversity Plus: 4H Assay for Pselectin Biomarker Activity (AID 2283026; active = hit-call score of the fitted dose curve at least 0.9, where 1 is the maximum; inactive = score below 0.9); conditions: primary human endothelial cells (HUVEC); actives raise or lower the signal
Procedure, shortened: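 HUVEC, 24 h chemical exposure; P-selectin read by ELISA. Bidirectional curve fit vs DMSO baseline; gain or loss of signal scored.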

[15] = read-out: Macrophage colony-stimulating factor (MCSF), CSF1 (gene 1435); assay: BSK_CASM3C_MCSF: BioMAP Diversity Plus: CASM3C Assay for Macrophage colony-stimulating factor (MCSF) Biomarker Activity (AID 2283044; active = hit-call score of the fitted dose curve at least 0.9, where 1 is the maximum; inactive = score below 0.9;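 also: M-CSF protein amount quantified by ELISA after 24 h exposure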); conditions: primary human coronary artery smooth muscle cells; actives raise or lower the signal
[16] = read-out: Low-density lipoprotein receptor (LDLR), LDLR (gene 3949); assay: BSK_CASM3C_LDLR: BioMAP Diversity Plus: CASM3C Assay for Low-density lipoprotein receptor (LDLR) Biomarker Activity (AID 2283045; active = hit-call score of the fitted dose curve at least 0.9, where 1 is the maximum; inactive = score below 0.9;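 also: LDLR protein level on the cell surface quantified by ELISA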); conditions: primary human coronary artery smooth muscle cells; actives raise or lower the signal
[17] = read-out: serum amyloid A (SAA), SAA1 (gene 6288); assay: BSK_CASM3C_SAA: BioMAP Diversity Plus: CASM3C Assay for serum amyloid A (SAA) Biomarker Activity (AID 2283049; active = hit-call score of the fitted dose curve at least 0.9, where 1 is the maximum; inactive = score below 0.9;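 also: SAA protein level quantified by ELISA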); conditions: primary human coronary artery smooth muscle cells; actives raise or lower the signal
[18] = read-out: Vascular cell adhesion molecule 1 (VCAM1), VCAM1 (gene 7412); assay: BSK_CASM3C_VCAM1: BioMAP Diversity Plus: CASM3C Assay for Vascular cell adhesion molecule 1 (VCAM1) Biomarker Activity (AID 2283055; active = hit-call score of the fitted dose curve at least 0.9, where 1 is the maximum; inactive = score below 0.9;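 also: VCAM-1 protein level quantified by ELISA on the cells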); conditions: primary human coronary artery smooth muscle cells; actives raise or lower the signal
[19] = read-out: Macrophage colony-stimulating factor (MCSF), CSF1 (gene 1435); assay: BSK_hDFCGF_MCSF: BioMAP Diversity Plus: hDFCGF Assay for Macrophage colony-stimulating factor (MCSF) Biomarker Activity (AID 2283060; active = hit-call score of the fitted dose curve at least 0.9, where 1 is the maximum; inactive = score below 0.9); conditions: AC50: primary human foreskin fibroblasts, actives raise or lower the signal unless noted; outcome: primary human foreskin fibroblasts, actives raise or lower the signal unless noted
Procedure, shortened: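 Primary human foreskin fibroblasts dosed with chemical; 24 h later, M-CSF quantified by ELISA; curves fitted in both directions vs DMSO negative control.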

[20] = read-out: Monokine induced gamma interferon (MIG), CXCL9 (gene 4283); assay: BSK_hDFCGF_MIG: BioMAP Diversity Plus: hDFCGF Assay for Monokine induced gamma interferon (MIG) Biomarker Activity (AID 2283063; active = hit-call score of the fitted dose curve at least 0.9, where 1 is the maximum; inactive = score below 0.9); conditions: primary human foreskin fibroblasts; actives raise or lower the signal
Procedure, shortened: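 Chemicals were added to primary human foreskin fibroblast cultures, which were sampled 24 h later. MIG levels were then quantified by ELISA and responses fitted in both directions relative to DMSO.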

Measured: AC50

CN1CCCC1
inactive: [1] | [2]

CN(C)CCCN1c2ccccc2CCc2ccc(Cl)cc21
inactive: [3] | [4]

CO[Si](CCCNCCN)(OC)OC
inactive: [5] | [6] | [7] | [8] | [9]

CC=CC(=O)O
inactive: [10]

O=C(CC(C(=O)OC1CCCCC1)S(=O)(=O)O)OC1CCCCC1 (configuration not stated)
inactive: [2] | [5] | [6] | [11] | [12] | [7] | [8] | [13] | [9]

CCCCCCCCCCCCCC
inactive: [3] | [4]

Cc1cc(-n2nc3ccc(Cl)cc3n2)c(O)c(C(C)(C)C)c1
inactive: [2] | [14] | [15] | [16] | [17] | [18] | [19] | [20]

Nc1nnc(-c2ccc([N+](=O)[O-])o2)o1
inactive: [1]

CC/C=C\CC1=C(C)CCC1=O
inactive: [3]

CC1=C(CC=O)C(C)(C)CCC1
inactive: [3]

C=CC(C)(CCC=C(C)C)OC(=O)c1ccccc1 (configuration not stated)
inactive: [2]

CC[N+](CC)(CC(=O)Nc1c(C)cccc1C)Cc1ccccc1
inactive: [14] | [15] | [16] | [17] | [18] | [19] | [20] | [11] | [12] | [7] | [8]

O=[N+]([O-])c1ccc2nc[nH]c2c1
inactive: [1] | [2]

O=C(C(=O)c1ccccc1)c1ccccc1
inactive: [10] | [14] | [15] | [16] | [17] | [18] | [19] | [20]

CCOC(=O)c1ccccc1
inactive: [1] | [10] | [5] | [6] | [11] | [12] | [7] | [8] | [13] | [9]

CC[N+](CC)(CC(=O)Nc1c(C)cccc1C)Cc1ccccc1 (tested in a mixture with another compound)
inactive: [14] | [15] | [16] | [17] | [18] | [19] | [20] | [11] | [12] | [7] | [8] | [13] | [9] | [4]
active: [15] 5.41 µM | [16] 591 nM

CC/C=C/CCO
inactive: [2]

C=C(C)C(=O)OCCCCCC
inactive: [1]

CC1=CCCC(C)(C)C12CCC(C)O2 (configuration not stated)
inactive: [2]

O=S(=O)(O)c1cccc2ccccc12
inactive: [10] | [7] | [13] | [9]

O=C(O)c1ccccc1C(=O)O
inactive: [1] | [12] | [13] | [9]

OCCOCCOCCOCCOCCO
inactive: [10]

CN(C)N=Nc1ccccc1
inactive: [10]

CCO[Si](OCC)(OCC)c1ccccc1
inactive: [10]

NCc1ccccc1
inactive: [10] | [4]

CC(C)CC(=O)CC(C)C
inactive: [5] | [6] | [12]

CCCC(=O)OC
inactive: [1]

CCCCCCC(O)CCCCCCCCCCC(=O)OC (configuration not stated)
inactive: [14] | [15] | [16] | [17] | [18] | [19] | [20]
